From PubChem
Sampled rows, rich in hits. Any-hit rate of the full collection: about 4.6%.
D1 antagonist = human D1 dopamine receptor antagonism; P21728; HEK293 TREx D1 cells, calcium flux, dopamine EC80; hits give low values; activity change, negative = inhibition, % at 10 µM; 360,000 compounds, 3.2% hits; AID 504652; in the data active = activity change below about -30%; note: % is set by controls: 0 for no effect and ±100 for the full control effect
Target sequence (P21728 whole entry, looked up): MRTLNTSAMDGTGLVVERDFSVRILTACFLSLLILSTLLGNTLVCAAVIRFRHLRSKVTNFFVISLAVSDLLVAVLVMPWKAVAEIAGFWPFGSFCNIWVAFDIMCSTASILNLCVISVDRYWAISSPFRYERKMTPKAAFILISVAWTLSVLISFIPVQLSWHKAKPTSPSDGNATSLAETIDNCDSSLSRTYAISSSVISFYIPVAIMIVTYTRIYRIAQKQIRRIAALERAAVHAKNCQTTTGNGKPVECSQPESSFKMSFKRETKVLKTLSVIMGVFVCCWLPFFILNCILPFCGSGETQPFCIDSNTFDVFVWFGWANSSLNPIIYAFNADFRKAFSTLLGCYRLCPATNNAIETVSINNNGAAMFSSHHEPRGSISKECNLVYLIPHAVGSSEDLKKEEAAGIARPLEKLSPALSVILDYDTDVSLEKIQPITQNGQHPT
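Inducible Hek293 Trex D1 cells (tetracycline, overnight, 30 C). Calcium dye 30–90 min RT. Antagonist mode: EC80 dopamine added after 180 s compound read.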
D1 ag = human D1 receptor agonism; activation, % at 2 µM; 360,000 compounds, 1% hits; P21728; HEK293 T-REx D1 cells, calcium flux, agonist mode; note: 0% is about no effect
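Tetracycline-induced HEK293 TREx D1 cells, force-coupled to calcium signalling, were dye-loaded with a no-wash calcium kit. Compound was pin-added after a 10 s baseline. Fluorescence was read kinetically at 1 cycle/s for 180 s, with calcium rises flagged as agonism.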
D1 PAM = enhances dopamine response at the human D1 receptor | P21728 | HEK293 TREx D1 cells, calcium flux, dopamine EC20 potentiation | potentiation, % at 10 µM | 360,000 compounds, 0.036% hits | AID 504651; in the data active = potentiation above about 30%; note: 0% is about no effect
TRHR PAM = allosterically enhances the human TRH receptor | P34981 | 360,000 compounds, 0.66% hits | enhancement, % at 2 µM | TRHR cells, fluo-8 calcium fluorescence, EC20 TRH enhancement; in the data active = enhancement above about 30%; note: 0% is about no effect
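Enhancer read-out: after compound pinning and an initial kinetic agonist-mode read, an EC20 of TRH (10 nM final) was injected and fluo-8 calcium signal (Ex 480/Em 530) followed at 1 s/cycle for 100 cycles in TRHR-expressing cells.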
TRHR ag = agonists of human TRH receptor; P34981; TRHR cells, calcium flux fluo-8, FDSS agonist mode; activation, % at 2 µM; 360,000 compounds, 0.18% hits; note: 0% is about no effect
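Fluo-8-loaded TRHR cells; 10 s baseline, compound added, kinetic Ca2+ fluorescence read 1/s, agonist mode.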
* hit, by the source's call; . = no result given; ! = not active in a repeat. Cut-off read from the data, not from the text of the source, unless noted: active = activation above about 30%; inactive = the rest.

SMILES | D1 antagonist | D1 ag | D1 PAM | TRHR PAM | TRHR ag
COc1ccc(C(=O)Nc2ccc(NC(=O)CSc3nnc(-c4ccncc4)n3C)cc2)cc1 | 8 | 3 | 0 | 3 | 1
CCc1cc2c(cc3c(=O)n(CCCC(=O)NCc4cccc(Cl)c4)ncn32)s1 | -25 | 2 | 1 | 15 | 1
CC(C)c1ccc(Nc2c(-c3ccccn3)nc3ccccn23)cc1 | -34* | 4 | 0 | -6 | 0
Cc1cc(OCC(=O)Nc2c(C(=O)c3ccccc3)oc3ccccc23)cc(C)c1Cl | 0 | 1 | 4 | -2 | -1
COc1ccc(OC)c(NC(=O)c2cc(C3CC3)nc3c2c(C)nn3-c2ccc(C)cc2)c1 | -1 | 1 | 8 | -8 | 1
C/C(=C/CCC(C)[C@H]1CC[C@@]2(C)C3=C(CC[C@]12C)[C@@]1(C)CCC(=O)C(C)(C)[C@@H]1CC3)C(=O)O (stereo not given in full) | -34* | 9 | -7 | 18 | 0
O=C(Cn1c(=O)n(-c2ccccc2Cl)c(=O)c2sc3ccccc3c21)NC1CCCCC1 | 0 | 39* | 0 | -1 | -1
Cc1cc(C(=O)CN2C(=O)NC(C)(CC(C)C)C2=O)c(C)n1-c1ccc2c(c1)OCO2 (stereo not given) | -46* | 5 | -4 | -6 | 0
O=C(CNC(=O)c1ccc(Br)o1)NCC(=O)OCc1ccccc1 | 5 | 1 | -7 | 30* | 0
Cc1cc(C)cc(-n2ccn(CC(=O)Nc3ccccc3F)c(=O)c2=O)c1 | 0 | 3 | 0 | 1 | 0
Cc1ccc(CN2CCCn3nc(C(=O)NCC(C)c4ccccc4)cc3C2=O)cc1 (stereo not given) | 17 | 7 | 1 | 8 | -1
Cc1ncoc1C(=O)N1CCCC(CCC(=O)NCc2ccc(F)c(F)c2)C1 (stereo not given) | -4 | 2 | -1 | -2 | 0
CC(C)NC(=O)CCCc1c[nH]c2ccccc12 | -13 | 3 | -5 | 33* | 0
Cc1cc(C=O)c(C)n1-c1ccc(Oc2ccc([N+](=O)[O-])cn2)cc1 | -53* | 22 | -3 | -7 | 5
COc1cccc(C(=O)Nc2ccncc2)c1 | -59* | 3 | -9 | 0 | 0
CCOc1ccc(NC(=O)Nc2cc(OCC(F)(F)F)cc(OCC(F)(F)F)c2)cc1 | -37* | 17 | -3 | 5 | 0
COc1cccc(CNC(C)(C)CO)c1OCc1ccc(Cl)cc1 | -5 | 15 | . | -4 | 2
O=C(COC(=O)CNC(=O)c1cccc([N+](=O)[O-])c1)Nc1nc2ccccc2s1 | -8 | 3 | -8 | -3 | 0
O=C(Nc1ccc2c(c1)CCCN2C(=O)c1cccs1)c1ccccc1 | -28 | 2 | -5 | -5 | -1
O=S(=O)(c1cccc(-c2nnc3n2CCCCC3)c1)N1CCCC1 | -11 | 2 | -2 | 34* | 1
COc1ccccc1CNC(=O)c1ccc(CS(=O)(=O)c2ccccc2C)o1 | -38*! | 31*! | 1 | -10 | 3
O=C(CN1C(=O)c2ccccc2C1=O)N1CCN(c2ccccn2)CC1 | -30* | 1 | 0 | -4 | 0
CCOC(=O)c1cnc2cc(-c3ccc(OCC)cc3)nn2c1-c1ccccc1 | 0 | 5 | -2 | -3 | 0
CCN(CCCNC(=O)c1cc(Nc2ccccc2OC)nc2ccccc12)c1cccc(C)c1 | -35* | 1 | -3 | -3 | 2
CCOC(=O)c1cccc(NC(=O)C(C)n2nc(C)c3c(C)n(-c4ccccc4)nc3c2=O)c1 (stereo not given) | 5 | 0 | -1 | 3 | 0
SMILES | D1 antagonist | D1 ag | D1 PAM | TRHR PAM | TRHR ag
CCC1CCCCN1C(=O)CCn1ccnc1 (stereo not given) | 6 | 5 | 4 | 32* | 0
COc1ccccc1NC(=O)c1ccc2ccccc2c1 | -4 | 11 | 1 | -1 | 1
CCn1c(SCC(=O)N/N=C/C=C\c2ccccc2[N+](=O)[O-])nnc1-c1ccccc1 | -57* | -1 | -1 | -6 | -1
Cc1ccc(C(c2nnnn2C2CCCCC2)N2CCc3ccccc32)cc1 (stereo not given) | -34* | 3 | -8 | 5 | -1
Cc1nn(CC(=O)OCC(=O)NC(C)c2ccccc2)c(C)c1[N+](=O)[O-] (stereo not given) | -34* | 1 | 6 | -4 | 0
COc1ccc(NC(=O)c2cccc(NC(=O)c3ccccc3)c2)cc1 | -18 | 7 | -3 | 6 | -2
Cc1ccc(C)c(C(=O)CCC(=O)OCn2nnc3ccccc3c2=O)c1 | -64* | 2 | -4 | -1 | -1
O=S(=O)(Nc1ccc(N2CCOCC2)nn1)c1ccccc1 | -47* | 2 | -2 | 13 | 0
Cc1cccc(-c2nnc(SCc3cc(=O)c4cccc(Cl)c4[nH]3)n2C)c1 | 15 | 2 | -1 | 10 | -1
COc1ccc(C2(O)CCN(CCCCOc3ccccc3)CC2)cc1 | -18 | 36* | -17 | 3 | 0
COc1ccc(NC(=O)CC2C(=O)N(C)C(=S)N2CCc2ccccc2)cc1 (stereo not given) | -41* | 5 | -8 | -1 | 1
COc1ccc(NC(=O)c2sc3nc(C)c(C(=O)Nc4ccc(C)cc4C)c(-c4ccc(Cl)cc4)c3c2N)cc1 | -3 | 0 | 0 | 0 | 0
CCN(CC(=O)NC1CCS(=O)(=O)C1)c1ccc([N+](=O)[O-])cc1C#N (stereo not given) | -31* | 2 | -3 | 5 | 0
COc1cccc(/C=N/Nc2ncnc3c2[nH]c2ccc(C)cc23)c1OC | -34* | 3 | -7 | -10 | 0
CC(=O)c1cc(-c2ccccc2)n(CCC(=O)Nc2nc3c(C)cccc3s2)c1C | 1 | 3 | -4 | 1 | 0
COc1ccc(S(=O)(=O)NCCc2nnc3ccc(SCC(=O)Nc4cc(C)cc(C)c4)nn23)cc1 | 7 | 0 | -1 | -8 | 0
Cc1ccc2c(c1)C(=O)OC(C(=O)Nc1ncc(Cc3ccccc3Cl)s1)C2 (stereo not given) | -4 | -1 | -4 | 3 | 1
Cc1cc2nn(-c3ccc(F)cc3)nc2cc1NC(=O)c1cccc2c(Cl)cccc12 | 3 | -1 | -4 | -2 | 1
CCOC(=O)c1cc2c(N)c(C(=O)c3ccc(Br)cc3)sc2[nH]c1=O | 3 | 2 | -9 | 35* | 0
CC(C)N(Cc1ccccc1)C(=O)Cn1ncc2c([nH]c3ccccc32)c1=O | 0 | -1 | -3 | 4 | 0
CCCN(CCC)CCNC(=O)C1CCN(c2nc3ccc(CC)cc3s2)CC1 | -30* | 90* | 6 | -5 | 2
CC(Cc1ccccc1)NC(=O)c1cc2ccccc2o1 (stereo not given) | -7 | 48* | -20 | -6 | -2
Nc1ccc2cn[nH]c2c1 | 7 | 0 | 6 | -5 | -1
CC(=O)c1ccc(OC(=O)c2ccc(Br)o2)cc1 | -16 | 59* | -4 | 0 | -2
COc1cc(Cl)c(NS(=O)(=O)c2ccc(-c3coc(C)n3)cc2)c(OC)c1 | -28 | 15 | -6 | -4 | 0
O=C1OC(c2ccc(Cl)cc2)=C/C1=C/c1cccnc1 | 3 | 1 | 0 | -3 | 0
